Assay results published in PubChem BioAssay AID1740 (National Center for Advancing Translational Sciences (NCATS), 2009).
Inconclusive results are not listed. Entries that show only a call come without a potency. Calls of active or inactive are those of the source. The call rests on the fitted dose curve; in most records, active means well fitted activation curve with a large enough effect; inconclusive means small, poorly fitted or top-dose-only effect; inactive means no such curve, though single readings can be large or run the other way.

Assay: Confirmation Concentration-Response Assay for Enhancers of SMN2 Splice Variant Expression
Source text: NIH Chemical Genomics Center [NCGC] NIH Molecular Libraries Probe Production centers Network [MLPCN] MLPCN Grant: R03 MH084179-01 Assay Submitter (PI): Elliot Androphy NCGC Assay Overview: Spinal muscular atrophy (SMA) is caused by insufficient levels of the survival motor neuron protein SMN. The SMN locus on chromosome 5q13 contains two inverted copies of SMN called SMN1 and SMN2 which are 99% identical at the amino acid level. SMN1 is a fully functional protein and SMN2 skips exon 7 90% of the time. Skipping of exon 7 produces non-functional protein product. 10% of the SMN2 protein includes exon 7 and is fully functional. In the SMA disease state, mutations in the SMN1 locus are the cause of the disease state. Because only 10% of SMN2 is of the fully functional form, it is not sufficient to overcome the deficiency produced by the loss of the SMN1 product. A therapy that either increase the amount of SMN2 product made or to increase the inclusion of exon 7 has been proposed for the treatment of SMA. We have designed an assay to identify small molecules that can increase the amount of functional SMN2 product by appending a luciferase reporter gene after the native SMN2 gene, such that inclusion of exon 7 in the expressed product places the luciferase sequence in frame, thus generating functional luciferase enzyme.
NCGC Assay Protocol Summary: This screen utilizes a luciferase reporter gene assay, combining the promoter with the major portion of the native SMN2 cDNA (exons 1 -7, intron 8 , exon 8 fused to luciferase) stably expressed in HEK293 cells. Compounds that increase luciferase signal presumably enhance expression of the functional SMN2 splice variant. Passaging media contained DMEM w/ glutamax (+phenol red) 10% FCS, 1x pen/strep, 200 ug/ml hygro, 1x sodium pyruvate. Assay media contained DMEM w/ glutamax (-phenol red) 10% FCS, 1x pen strep, 1x pyruvate Sequence, Parameter, Value, Description (1) Cells, 5 uL, 2000 cells/well, 1536 TC treated White solid bottom plate (2) Time, 10-12 hours, 37C 5% CO2 (3) Compound, 23 nl, MLSMR Library (4) Control Compound, 23 nL, Sodium butyrate st 4.5mM (final) conc (5) Time, 30-36 hours, 37C 5% CO2 (6) Reagent, 3 ul, One Glo (TM) from Promega (7) Time, 5-15 minutes, Room temp (8) Detector, Viewlux: luminescent read, 60 second integration, high speed 2x binning Keywords: Spinal muscular atrophy, SMA, SMN2, high throughput screening, MLSMR, MLPCN, NIH Roadmap, qHTS and NCGC

Structure (SMILES)	Potency
COc1ccc(CNC(=O)c2ccc(C(C)C)cc2)cc1	5.01 µM (active)
CCc1ccc2nc(N3CCC(C(=O)N4CCC5(CC4)OCCO5)CC3)sc2c1	inactive
C[C@@H]1O[C@@H](O[C@H]2C[C@@H](O)[C@]3(CO)[C@H]4[C@H](O)C[C@]5(C)[C@@H](C6COC(=O)C6)CC[C@]5(O)[C@@H]4CC[C@]3(O)C2)[C@H](O)[C@H](O)[C@H]1O (some centres undefined)	inactive
O=C(C1CCN(c2nc3ccc(Br)cc3s2)CC1)N1CCC2(CC1)OCCO2	inactive
